Screens from PubChem.
Sampled rows, rich in hits. Any-hit rate of the full collection: about 3.8%.
HSF-1 act: increases HSF-1 driven luciferase reporter signal; NIH3T3-HGL HSF-1 luciferase reporter, MG132, 8 h; 100% = twice DMSO control signal; 300,000 compounds, 1.7% hits; activation, % at 9 µM; AID 504408;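 active = mean replicate activation of at least 50% with a set share of replicates each reaching 50%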;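 note: 0% = median of the neutral control wells and 100% = twice that signal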
Hsp70 activator: Hsp70 transcriptional activation, primary screen. HeLa Hsp70 promoter luciferase reporter, luminescence; scaled: vehicle 0, proteasome-inhibitor control 100%. 200,000 compounds, 0.04% hits. activation, % at 10 µM. AID 1203;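 active = activation above the mean across all tested compounds plus 3 SD, cutoff set per campaign, cut at about 5.5% in these data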;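 note: 100% = MG132 at 30 µM as the positive control and 0% = DMSO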
HSF1 inhib: HSF1 inhibition; NIH3T3-HGL HSE-luciferase, MG132-induced, luminescence 8 h; active compounds read low; activity change, negative = inhibition, % at 7.5 µM (by protocol); 300,000 compounds, 0.77% hits;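 active = more than half of replicate wells show activity change below -50%, luminescence cut by over half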;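 note: luciferase reports HSF-1 transcriptional activity via heat shock element; 0% = median of DMSO wells and -100% = zero luminescence signal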
NALP1 yeast inh: blocks the NALP1 inflammasome reconstituted in yeast; S. cerevisiae NALP1/ASC/caspase-1 growth, X-gal OD620, 72 h; inhibition, % at 10 µM; 280,000 compounds, 0.61% hits; AID 2071; in the data active = inhibition mostly above about 24%, no sharp cut-off; inactive = mostly below about 32%
p-CIP stab down: p/CIP protein destabilization. Q05BA5. F442A p/CIP-EGFP cells, EGFP fluorescence, 16 h. decrease of EGFP signal, % at 10 µM. 290,000 compounds, 0.01% hits;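 active = EGFP signal decrease of at least 30% at 10 µM or well 3 SD below plate mean, unless failing retest; inactive = the rest, including hits failing retest or dose response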
HSP90 inh: blocks HSP90-mediated luciferase refolding in reticulocyte lysate; Rabbit reticulocyte lysate, luciferase refolding luminescence, 3 h; inhibition, % at 5.6 µM; 290,000 compounds, 0.91% hits; AID 1789;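 active = inhibition above the screen-wide mean plus 3 SD, computed separately per campaign, cut at about 16% in these data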;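 note: 0% = DMSO wells and 100% = 60 µM geldanamycin wells; inhibitors lower the luminescence because luciferase stays unfolded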
HSP90 confirm: HSP90 inhibition, confirmation assay; 2,300 compounds, 64% hits; shares compounds with HSP90 inh; inhibition, % at 5.9 µM; rabbit reticulocyte lysate, luciferase refolding luminescence, 3 h; in the data active = inhibition above about 18%;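 note: 0% = vehicle wells and 100% = reference inhibitor wells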
FLuc counter: firefly luciferase inhibition, HSP90 counter-screen | shares compounds with HSP90 inh | purified native firefly luciferase, luminescence | inhibition, % at 5.9 µM | 2,300 compounds, 48% hits | AID 1847;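 active = inhibition above the mean inhibition of all tested sample wells plus 3 SD, cut at about 10% in these data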;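 note: 0% = DMSO with luciferase and 100% = wells lacking luciferase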
Target sequence (P08659 whole entry, looked up): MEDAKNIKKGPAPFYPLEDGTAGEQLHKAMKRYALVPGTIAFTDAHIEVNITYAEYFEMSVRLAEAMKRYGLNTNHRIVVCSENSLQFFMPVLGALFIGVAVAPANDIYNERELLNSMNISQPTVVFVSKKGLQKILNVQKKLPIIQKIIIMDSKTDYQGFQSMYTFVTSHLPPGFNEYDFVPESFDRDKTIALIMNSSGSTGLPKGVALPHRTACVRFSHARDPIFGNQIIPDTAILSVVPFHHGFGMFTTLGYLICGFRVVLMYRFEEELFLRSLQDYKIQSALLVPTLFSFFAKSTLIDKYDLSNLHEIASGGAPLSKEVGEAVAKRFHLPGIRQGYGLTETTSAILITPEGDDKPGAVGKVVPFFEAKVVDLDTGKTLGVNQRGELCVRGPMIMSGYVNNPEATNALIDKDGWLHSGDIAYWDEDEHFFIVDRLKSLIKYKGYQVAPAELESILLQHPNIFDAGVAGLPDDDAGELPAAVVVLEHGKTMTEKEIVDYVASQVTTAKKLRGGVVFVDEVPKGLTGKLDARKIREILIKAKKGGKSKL
An asterisk follows results filed as active.

For CC(=O)Nc1cc(C(=O)OCC(=O)c2ccccc2)ccc1C the results were HSF-1 act 39, Hsp70 activator 0, HSF1 inhib 3, NALP1 yeast inh 17, p-CIP stab down 5, HSP90 inh 24*, HSP90 confirm 60* and FLuc counter -17.
O=S(=O)(Nc1ccc2c(c1)OCCO2)c1cccc2nsnc12 was read as HSF-1 act -67, Hsp70 activator 0, HSF1 inhib -59*, NALP1 yeast inh 31*, p-CIP stab down -14, HSP90 inh 20*, HSP90 confirm 31* and FLuc counter 50*.
Screening CCN(c1cccc(C)c1)C1C(=O)c2ccccc2N1C(C)=O (configuration not stated) returned HSF-1 act -1, HSF1 inhib 4, NALP1 yeast inh 30, p-CIP stab down -6 and HSP90 inh -3.
COc1cccc(NC(=O)c2cc3ccccc3oc2=O)c1 was read as HSF-1 act inconclusive, HSF1 inhib 23, NALP1 yeast inh 12, p-CIP stab down -10, HSP90 inh 28*, HSP90 confirm 64* and FLuc counter 72*.
`Cn1cccc1/C=C(/C#N)c1ccc(F)cc1` gave HSF-1 act 12, Hsp70 activator 0, HSF1 inhib 9, NALP1 yeast inh 9, p-CIP stab down -2 and HSP90 inh 1.
`O=C(O)c1cc(-c2ccccc2Cl)n(-c2cccc(Cl)c2)n1` gave HSF-1 act -16, HSF1 inhib -3, NALP1 yeast inh 1, p-CIP stab down 5 and HSP90 inh -5.
`CC(C)(C)C(=O)Nc1ccc(/C=C/C(=O)c2ccco2)cc1` gave HSF-1 act -23, HSF1 inhib -25, NALP1 yeast inh 1, p-CIP stab down 7, HSP90 inh 26*, HSP90 confirm 40* and FLuc counter 50*.
O=C(NCCc1cccs1)c1ccc(Cl)cc1 was read as HSF-1 act 37, HSF1 inhib 16, p-CIP stab down -3, HSP90 inh 19*, HSP90 confirm 45* and FLuc counter 41*.
Screening C=CCn1c(C)cc(C(=O)Cn2nc(C(=O)O)c3ccccc3c2=O)c1C returned HSF-1 act -18, Hsp70 activator 0, HSF1 inhib -4, NALP1 yeast inh 11, p-CIP stab down -3, HSP90 inh 51*, HSP90 confirm 71* and FLuc counter 20*.
O=C(CN1C(=O)c2cccnc2Oc2ccc(Cl)cc21)Nc1ccccc1F was read as HSF-1 act 4, HSF1 inhib 8, NALP1 yeast inh 22, p-CIP stab down -11, HSP90 inh 36*, HSP90 confirm -7 and FLuc counter -18.
`CCN(c1ccccc1)S(=O)(=O)c1ccc(C(=O)Nc2ncccc2O)cc1` gave HSF-1 act 10, HSF1 inhib 10, NALP1 yeast inh 13, p-CIP stab down -106 and HSP90 inh -6.
COc1ccc2nc(NC(=O)c3ccccc3C(=O)O)sc2c1 was read as HSF-1 act 2, HSF1 inhib 0, NALP1 yeast inh 18, p-CIP stab down -2 and HSP90 inh -2.
Screening CCOc1ccc2nc(COC(=O)c3cccs3)c(C(C)=O)[n+]([O-])c2c1 returned HSF-1 act 6, HSF1 inhib -7, NALP1 yeast inh 12, p-CIP stab down 7, HSP90 inh 29*, HSP90 confirm -5 and FLuc counter -11.
`COc1ccc(N2CCN(C(CNC(=O)c3cccs3)c3ccco3)CC2)cc1` (configuration not stated) gave HSF-1 act 17 and HSF1 inhib 4.
`CC(=NCc1ccco1)c1c(C)[nH]n(-c2nc3ccccc3s2)c1=O` gave Hsp70 activator 0, NALP1 yeast inh -1, p-CIP stab down -2, HSP90 inh 32*, HSP90 confirm 50* and FLuc counter 16*.
For CCC(=O)Nc1cccc(-c2ccc(N3CCCCC3)nn2)c1 the results were HSF-1 act 28, HSF1 inhib 23, NALP1 yeast inh 10, p-CIP stab down -6, HSP90 inh 25*, HSP90 confirm 47* and FLuc counter 15*.
Screening O=C(c1ccc(NS(=O)(=O)c2cccc(F)c2)cc1)N1CCCCC1 returned HSF-1 act -8, HSF1 inhib -4, NALP1 yeast inh 17, p-CIP stab down -9, HSP90 inh 24*, HSP90 confirm -9 and FLuc counter -11.
Screening CCN(CC)CCOC(=O)c1ccc(NC(=O)CCCN2C(=O)S/C(=C/c3ccc(OC)cc3)C2=S)cc1 returned HSF-1 act -47, HSF1 inhib -46, NALP1 yeast inh 21, p-CIP stab down -6, HSP90 inh 34*, HSP90 confirm 30* and FLuc counter -26.
C=CCOc1cccc(C(=O)N2CCCC(Nc3ccc4c(c3)OCCO4)C2)c1 (configuration not stated) was read as HSF-1 act 21, HSF1 inhib -4, NALP1 yeast inh 7, p-CIP stab down 0 and HSP90 inh 0.
COc1ccc(C(=O)NC2CC2)cc1OC1CCN(Cc2ccc(F)cc2Cl)CC1 was read as HSF-1 act 2, HSF1 inhib 3, NALP1 yeast inh 20, p-CIP stab down -4 and HSP90 inh -3.
`O=C(O)CN1C(=O)NC2(CCc3ccccc32)C1=O` (configuration not stated) gave HSF-1 act 6, HSF1 inhib 1, NALP1 yeast inh 12, p-CIP stab down 10 and HSP90 inh -4.
CCOC(=O)c1ccc(-c2ccc(C=O)o2)cc1 was read as HSF-1 act 33, HSF1 inhib 26, NALP1 yeast inh 10, p-CIP stab down 0, HSP90 inh 30*, HSP90 confirm 52* and FLuc counter -13.
COc1cc(C(=O)c2c(C)c(CCC#N)n3ccccc23)cc(OC)c1OC was read as HSF-1 act 11, Hsp70 activator 0, HSF1 inhib 2, NALP1 yeast inh 9, p-CIP stab down 14 and HSP90 inh -2.
`Cn1c(=N)n(CC(=O)c2ccccc2)c2ccccc21` gave HSF-1 act 5, HSF1 inhib -2, NALP1 yeast inh -8, p-CIP stab down 1, HSP90 inh 29*, HSP90 confirm 6 and FLuc counter 0.
`COc1ccc(C(c2c(C)[nH]n(-c3ccccc3)c2=O)c2c(C)[nH]n(-c3ccccc3)c2=O)cc1OC` gave HSF-1 act 70*, Hsp70 activator 0, HSF1 inhib 26, NALP1 yeast inh 24, p-CIP stab down 14, HSP90 inh 22*, HSP90 confirm -1 and FLuc counter -9.
